Test results taken from article PMC5540273 (PLoS ONE, 2017).

The molecules below were run on CSNK1G3. Conditions: concentration: 1 μM, replicates: in singlicate; n = 1.
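Also: KINOMEscan kinase panel screen.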

Point of comparison: Cn1ccc2ncnc(Oc3ccc(NC(=O)Nc4cccnc4)c(Cl)c3)c21, “%Inh” value 0%. Against it:
- COc1ccc(NC(=O)Nc2ccc(C)c(-c3ccc(C(=O)Nc4ccncc4)cc3)c2)cc1 [GSK1398475] — higher, 44%
- Clc1ccc(-c2cc(-c3c[nH]nc3-c3ccccn3)ccn2)cc1 [GW681251] — the same, 0%
- CC(C)(C)OC(=O)NC1CCCN(c2cc(-c3ccc4c(N)n[nH]c4c3)nc(N)n2)C1 (stereo not drawn) [GSK2286096] — higher, 24%
- CSc1ccc(NC2=C(c3ccccc3Cl)C(=O)NC2=O)cc1 [SB-342411] — the same, 0%
- COC(=O)c1cccc(NC(=O)NCCNc2ccnc(Nc3ccc(F)cc3)n2)c1 [GSK1379883] — higher, 25%
- Fc1cccc(COc2ccc(Nc3ncnc4sc(-c5ccc[nH]5)cc34)cc2Cl)c1 [GW707818] — higher, 31%
- c1ccc(-c2ccc3c(-c4ccnc(Nc5ccc6c(c5)OCCO6)n4)cnn3n2)cc1 [GW818941] — higher, 27%
- Fc1cccc(COc2ccc(Nc3ncnc4cc[nH]c34)cc2Cl)c1 — higher, 4%
- COc1cc2c(Nc3cccc(NC(=O)c4ccccc4)c3)ncnc2cc1OCCCN1CCOCC1 [GSK223810] — higher, 18%
- COc1ccc(NC(=O)c2ccc(-c3cc(-c4nnc(C)o4)ccc3C)cc2)cc1 [GW595885] — higher, 14%
- Cl.Fc1ccccc1COc1ccc(Nc2ncnc3ccc(-c4nnc(C(F)(F)F)o4)cc23)cc1Cl [GW424170] — higher, 30%
- CNc1nccc(-c2c(-c3ccc(F)cc3)ncn2CCCN2CCOCC2)n1 [SB-222516] — higher, 4%
- Cc1cc(N2CCC(NS(=O)(=O)c3ccc(F)cc3)CC2)nc(Nc2cccc(C#N)c2)n1.O=C(O)C(F)(F)F [GSK1653537] — higher, 15%
- O=C(c1ccc(-c2cc(-c3c[nH]nc3-c3ccccn3)ccn2)cc1)N1CCCC1 [GW792479] — the same, 0%
- Nc1nc(-c2ccc3c(N)n[nH]c3c2)cc(N2CCC[C@@H](C(=O)Nc3ccccc3)C2)n1.O=C(O)C(F)(F)F.O=C(O)C(F)(F)F [GSK2288359] — higher, 25%
- Cl.Cl.c1ccc(-c2cc3ccncc3cc2OC2CCNCC2)cc1 [GSK1122999] — higher, 27%
- Fc1ccc(-c2ncn(CCCNCc3ccccc3)c2-c2ccncc2)cc1 — higher, 20%
- CCn1c(-c2ccncc2)nc2cnccc21 [SB-735216] — higher, 4%
- C[C@H]1CC[C@@H](C(=O)Nc2ccccc2)CN1c1cc(-c2ccc3c(N)n[nH]c3c2)nc(N)n1 [GSK2283293] — higher, 7%
- NC(=O)c1sc(-n2cnc3ccccc32)cc1OCc1ccccc1F [GSK1024306] — higher, 18%
- Cl.Cn1ccc(-c2cccc(Nc3ccnc4cc(-c5nccs5)ccc34)c2)n1 [GW525701] — the same, 0%
- FC(F)(F)c1cc(Nc2nccc(-c3c(-c4ccc(Cl)cc4)nn4ncccc34)n2)ccc1Cl [GW829351] — the same, 0%
- N#Cc1ccc(Oc2ccc(Nc3ncnc4cc[nH]c34)cc2Cl)cc1 — higher, 21%
- OCCOCCn1ccc2ncnc(Nc3ccc(Oc4cccc(Cl)c4)c(Cl)c3)c21 — the same, 0%
- Fc1cccc(COc2ccc(Nc3ncnc4nn5ccccc5c34)cc2Cl)c1 [GW689066] — higher, 3%
- Nc1nc(-c2ccccn2)c(-c2ccnc3ccccc23)s1 [GW548057] — higher, 27%
- CCCc1ccc(S(=O)(=O)NC2CCN(c3ccnc(Nc4ccc(OC)cc4)n3)C2)cc1 (stereo not drawn) [GSK1379737] — higher, 21%
- Cc1ccc(O)cc1Nc1cc(C(F)(F)F)nc2ccc(-c3ccncc3)cc12 [GW630823] — higher, 5%
- CNc1nccc(-c2c(-c3ccc(F)cc3)ncn2C2CCN(C)CC2)n1 [SB-222903] — the same, 0%
- Nc1nc(-c2cccnc2)c(-c2ccnc3ccccc23)s1 [GW684083] — higher, 13%
- O=C(Nc1ccccc1)Nc1ccc(Oc2ccc3nccn3n2)cc1 — higher, 29%
- CC(C)(C)c1ccc(-n2cnc3c(N)ncnc32)cc1 [SKF-97263] — higher, 25%
- Cc1ccc(NC(=O)c2cccc(C#N)c2)cc1-c1ccc(C(=O)Nc2ccncc2)cc1 [GSK1398463] — higher, 41%
- Cc1ccc(C)c(NC(=O)NCCNc2ccnc(Nc3ccc(F)cc3)n2)c1 [GSK1379878] — higher, 24%
- Nc1nccc2scc(-c3ccc4c(c3)CCN4C(=O)Cc3cc(F)ccc3F)c12 [GSK2587663] — higher, 10%

The molecules below were run on CSNK2A1. Conditions: concentration: 1 μM, replicates: in singlicate; n = 1.

Point of comparison: Nc1nc(-c2ccc3c(N)n[nH]c3c2)cc(N2CCC[C@@H](C(=O)Nc3ccccc3)C2)n1.O=C(O)C(F)(F)F.O=C(O)C(F)(F)F [GSK2288359], “%Inh” value 1%. Against it:
- COc1ccc(NC(=O)Nc2ccc(C)c(-c3ccc(C(=O)Nc4ccncc4)cc3)c2)cc1 [GSK1398475] — lower, 0%
- Clc1ccc(-c2cc(-c3c[nH]nc3-c3ccccn3)ccn2)cc1 [GW681251] — lower, 0%
- CC(C)(C)OC(=O)NC1CCCN(c2cc(-c3ccc4c(N)n[nH]c4c3)nc(N)n2)C1 (stereo not drawn) [GSK2286096] — lower, 0%
- CSc1ccc(NC2=C(c3ccccc3Cl)C(=O)NC2=O)cc1 [SB-342411] — higher, 2%
- COC(=O)c1cccc(NC(=O)NCCNc2ccnc(Nc3ccc(F)cc3)n2)c1 [GSK1379883] — lower, 0%
- Fc1cccc(COc2ccc(Nc3ncnc4sc(-c5ccc[nH]5)cc34)cc2Cl)c1 [GW707818] — lower, 0%
- c1ccc(-c2ccc3c(-c4ccnc(Nc5ccc6c(c5)OCCO6)n4)cnn3n2)cc1 [GW818941] — higher, 18%
- Fc1cccc(COc2ccc(Nc3ncnc4cc[nH]c34)cc2Cl)c1 — higher, 36%
- COc1cc2c(Nc3cccc(NC(=O)c4ccccc4)c3)ncnc2cc1OCCCN1CCOCC1 [GSK223810] — higher, 6%
- COc1ccc(NC(=O)c2ccc(-c3cc(-c4nnc(C)o4)ccc3C)cc2)cc1 [GW595885] — lower, 0%
- Cl.Fc1ccccc1COc1ccc(Nc2ncnc3ccc(-c4nnc(C(F)(F)F)o4)cc23)cc1Cl [GW424170] — lower, 0%
- CNc1nccc(-c2c(-c3ccc(F)cc3)ncn2CCCN2CCOCC2)n1 [SB-222516] — higher, 6%
- Cc1cc(N2CCC(NS(=O)(=O)c3ccc(F)cc3)CC2)nc(Nc2cccc(C#N)c2)n1.O=C(O)C(F)(F)F [GSK1653537] — the same, 1%
- Cn1ccc2ncnc(Oc3ccc(NC(=O)Nc4cccnc4)c(Cl)c3)c21 — lower, 0%
- O=C(c1ccc(-c2cc(-c3c[nH]nc3-c3ccccn3)ccn2)cc1)N1CCCC1 [GW792479] — lower, 0%
- Cl.Cl.c1ccc(-c2cc3ccncc3cc2OC2CCNCC2)cc1 [GSK1122999] — lower, 0%
- Fc1ccc(-c2ncn(CCCNCc3ccccc3)c2-c2ccncc2)cc1 — higher, 22%
- CCn1c(-c2ccncc2)nc2cnccc21 [SB-735216] — higher, 18%
- C[C@H]1CC[C@@H](C(=O)Nc2ccccc2)CN1c1cc(-c2ccc3c(N)n[nH]c3c2)nc(N)n1 [GSK2283293] — higher, 12%
- NC(=O)c1sc(-n2cnc3ccccc32)cc1OCc1ccccc1F [GSK1024306] — higher, 10%
- Cl.Cn1ccc(-c2cccc(Nc3ccnc4cc(-c5nccs5)ccc34)c2)n1 [GW525701] — lower, 0%
- FC(F)(F)c1cc(Nc2nccc(-c3c(-c4ccc(Cl)cc4)nn4ncccc34)n2)ccc1Cl [GW829351] — lower, 0%
- N#Cc1ccc(Oc2ccc(Nc3ncnc4cc[nH]c34)cc2Cl)cc1 — higher, 48%
- OCCOCCn1ccc2ncnc(Nc3ccc(Oc4cccc(Cl)c4)c(Cl)c3)c21 — lower, 0%
- Fc1cccc(COc2ccc(Nc3ncnc4nn5ccccc5c34)cc2Cl)c1 [GW689066] — lower, 0%
- Nc1nc(-c2ccccn2)c(-c2ccnc3ccccc23)s1 [GW548057] — lower, 0%
- CCCc1ccc(S(=O)(=O)NC2CCN(c3ccnc(Nc4ccc(OC)cc4)n3)C2)cc1 (stereo not drawn) [GSK1379737] — lower, 0%
- Cc1ccc(O)cc1Nc1cc(C(F)(F)F)nc2ccc(-c3ccncc3)cc12 [GW630823] — lower, 0%
- CNc1nccc(-c2c(-c3ccc(F)cc3)ncn2C2CCN(C)CC2)n1 [SB-222903] — lower, 0%
- Nc1nc(-c2cccnc2)c(-c2ccnc3ccccc23)s1 [GW684083] — higher, 2%
- O=C(Nc1ccccc1)Nc1ccc(Oc2ccc3nccn3n2)cc1 — lower, 0%
- CC(C)(C)c1ccc(-n2cnc3c(N)ncnc32)cc1 [SKF-97263] — higher, 18%
- Cc1ccc(NC(=O)c2cccc(C#N)c2)cc1-c1ccc(C(=O)Nc2ccncc2)cc1 [GSK1398463] — lower, 0%
- Cc1ccc(C)c(NC(=O)NCCNc2ccnc(Nc3ccc(F)cc3)n2)c1 [GSK1379878] — higher, 5%
- Nc1nccc2scc(-c3ccc4c(c3)CCN4C(=O)Cc3cc(F)ccc3F)c12 [GSK2587663] — lower, 0%
